Screens (PubChem BioAssay)
Only a selection was taken, and hits are over-represented in it overall.
LmPK inh = blocks Leishmania mexicana pyruvate kinase activity; Q27686; purified LmPK, Kinase-Glo ATP luminescence, 1 h; actives 0.37% (n = 290,000); Potency, µM (highest dose often 57.5 µM), for inactives: at the highest dose activity change, negative = inhibition, actives largely listed as inhibitors; further: potency means the concentration at half of the fitted maximal effect; on the % scale 0 is the no-effect control and ±100 the full control effect
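ATP generated from ADP (0.1 mM) and PEP (0.5 mM) by 0.1 nM LmPK over 1 h at room temperature (pH 7.2 imidazole buffer) was detected by coupled luciferase luminescence. Values were normalized to uninhibited and no-enzyme wells.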
Sm TGR block = blocks Schistosoma mansoni thioredoxin glutathione reductase | Q962Y6 | purified TGR, DTNB reduction, TNB absorbance 405 nm | Potency, µM (top dose mostly 114 µM), inactives show top-dose activity change, negative = inhibition, most hits filed as inhibitors | actives 3% (n = 360,000); further: potency means the concentration at half of the fitted maximal effect; on the % scale 0 is the no-effect control and ±100 the full control effect; nearly all actives have a fitted effect of over 60% in size
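Kinetic colorimetric format: TGR-catalysed, NADPH-driven DTNB reduction monitored via TNB absorbance. Enzyme dispensed at 20 nM; compound exposure 15 min at room temperature before reaction start.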
TbPYK inhibitor = T. brucei pyruvate kinase inhibition; Potency, µM (highest dose often 76.8 µM), for the others: at the highest dose activity, negative = inhibition, hits mostly inhibitors; actives 0.12% (n = 410,000); Q57TT1; TbPYK enzyme, Kinase-Glo Plus ATP luminescence, 45 min; further: potency means the concentration at half of the fitted maximal effect; on the % scale 0 is the no-effect control and ±100 the full control effect; nearly all actives have a fitted effect of over 50% in size
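ADP (130 uM final) triggers the TbPYK reaction after compound addition; incubation is 45 min at room temperature. Kinase-Glo Plus is then added and luminescence imaged. Normalized data are fitted to concentration-effect curves.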
CHX counter = affects cycloheximide protein synthesis inhibition readout, counter-screen. cell reporter, cycloheximide protein synthesis inhibition counterscreen. actives 12% (n = 300,000). AID 2314. max response, %; in the data active means max response mostly above about 13%, no sharp cut-off; inactive means mostly below about 14%; further: read at 38.3 µM for the half of the compounds with a filed dose; 0% is about no effect
Shiga inhibitor = inhibitors of Shiga toxin in Vero cells; Vero cells, Shiga toxin protein synthesis inhibition reporter; inhibition, % at 38.7 µM; actives 9.2% (n = 290,000); in the data active means inhibition mostly above about 28%, no sharp cut-off; inactive means mostly below about 43%; further: 0% is about no effect
Giardia FBPA inh = Giardia lamblia aldolase inhibition; purified Giardia FBPA; Potency, µM (doses to about 59.6 µM), without a hit: at the highest dose activity, negative = inhibition, hits mostly inhibitors; A8B2U2; AID 2451; actives 0.71% (n = 290,000); further: potency means the concentration at half of the fitted maximal effect; on the % scale 0 is the no-effect control and ±100 the full control effect; nearly all actives have a fitted effect of over 55% in size
Target sequence (A8B2U2 whole entry, looked up): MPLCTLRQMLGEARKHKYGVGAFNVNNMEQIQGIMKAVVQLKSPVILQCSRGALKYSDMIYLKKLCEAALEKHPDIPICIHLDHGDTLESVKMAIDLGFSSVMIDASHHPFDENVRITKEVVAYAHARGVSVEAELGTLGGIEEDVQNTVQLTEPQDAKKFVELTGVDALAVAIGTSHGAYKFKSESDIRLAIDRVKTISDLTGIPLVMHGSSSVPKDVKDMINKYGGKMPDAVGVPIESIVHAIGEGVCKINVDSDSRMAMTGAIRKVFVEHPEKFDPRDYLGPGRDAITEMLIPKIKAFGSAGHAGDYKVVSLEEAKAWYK
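40 nM FBPA preincubated 10 min at RT with compound (up to 57.5 uM final), then substrate plus GAPDH/TPI/NAD/arsenate coupling and diaphorase/resazurin added. Fluorescence read after 20 min at RT, 525/598 nm.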
Active calls of the source: *. Unless noted, the call rests on the fitted dose curve; in most records, active means well fitted curve in the direction sought with a large enough effect; inconclusive means small, poorly fitted or top-dose-only effect, or another doubt; inactive means no such curve, though single readings can be large; an effect the other way counts as inactive or inconclusive.

`CCOc1ccc(-c2csc3nc[nH]c(=O)c23)cc1` gave LmPK inh -0.2%, Sm TGR block 7.3%, TbPYK inhibitor -5.3%, CHX counter 29.6*, Shiga inhibitor 109.6* and Giardia FBPA inh 8.0%.
For COc1ccc(NC(=O)CSc2nc3c(c(=O)n2-c2ccccc2)SCC3)c(OC)c1 the results were LmPK inh 6.5%, Sm TGR block 25.1µM*, TbPYK inhibitor 34.3%, CHX counter -3.2, Shiga inhibitor -10.0 and Giardia FBPA inh -7.5%.
Cc1ccc(OCC(=O)Nc2ccc(Cl)cc2C(=O)c2ccccc2)cc1C was read as Sm TGR block 3.4% and TbPYK inhibitor 3.3%.
CCN1CCN(C(=O)c2ccc(COc3ccc(Cl)cc3)o2)CC1 was read as LmPK inh -3.6%, Sm TGR block 31.8%, TbPYK inhibitor -2.6%, CHX counter -4.2 and Shiga inhibitor -7.3.
O=C(O)c1ccc(-c2ccc(/C=c3/sc4nc5ccccc5n4c3=O)o2)cc1Cl was read as LmPK inh 9.2%, Sm TGR block 28.2µM*, TbPYK inhibitor inconclusive, CHX counter -0.8, Shiga inhibitor -5.2 and Giardia FBPA inh -2.0%.
`Cc1ccc(NC(=O)C2CCN(c3nc4ccccc4nc3C(F)(F)F)CC2)cc1F` gave Sm TGR block 12.4% and TbPYK inhibitor 0.6%.
For N#CCSc1nc2c(cc1C#N)CCCC2 the results were LmPK inh 2.1%, Sm TGR block -1.3%, TbPYK inhibitor -8.4%, CHX counter 30.4*, Shiga inhibitor 57.2 and Giardia FBPA inh 7.6%.
Screening COc1ccc(Cl)cc1NC(=O)CCc1c(C)nc2c(c1C)c(=O)n(C)c(=O)n2C returned Sm TGR block 4.1% and TbPYK inhibitor 1.1%.
Screening O=c1/c(=C/c2ccc(O)c([N+](=O)[O-])c2)sc2nc3ccccc3n12 returned LmPK inh -5.6%, Sm TGR block -13.1%, TbPYK inhibitor -6.6%, CHX counter 32.5*, Shiga inhibitor 94.3* and Giardia FBPA inh -5.9%.
C/C(=N/NC(=O)c1nnn(-c2nonc2N)c1-c1ccccc1)c1ccc2c(c1)OCO2 was read as LmPK inh -0.2%, Sm TGR block -5.6%, TbPYK inhibitor 0.3%, CHX counter -3.2, Shiga inhibitor -1.8 and Giardia FBPA inh 5.5%.
Screening CSc1cccc(NC(=O)c2cnccn2)c1 returned LmPK inh -9.4%, Sm TGR block 3.0%, TbPYK inhibitor -4.9%, CHX counter 30.7*, Shiga inhibitor 39.4 and Giardia FBPA inh -0.1%.
`Cc1ccc(CNC(=O)C2CC(c3cc(C(F)(F)F)cc(C(F)(F)F)c3)=NO2)o1` (configuration not stated) gave LmPK inh 2.7%, Sm TGR block 17.8µM*, TbPYK inhibitor -10.4%, CHX counter -3.8, Shiga inhibitor 16.5 and Giardia FBPA inh 0.3%.
For COc1cc(-c2cccs2)cc(=O)c2c(C)oc(C)c12 the results were LmPK inh 0.6%, Sm TGR block 39.8µM*, TbPYK inhibitor -4.8%, CHX counter -3.8, Shiga inhibitor 26.5 and Giardia FBPA inh inconclusive.
CC(C)Cc1cc(C(=O)NCc2cccs2)no1 was read as LmPK inh -4.9%, Sm TGR block 3.3%, TbPYK inhibitor 1.9%, CHX counter 40.1*, Shiga inhibitor 84.1* and Giardia FBPA inh -1.8%.
Cc1ccc(OCn2c(=O)sc3ccccc32)cc1 was read as LmPK inh -10.2%, Sm TGR block -4.6%, TbPYK inhibitor 7.9%, CHX counter 46.7*, Shiga inhibitor 65.0* and Giardia FBPA inh 6.5%.
Screening COc1cccc(C(=O)O/N=C(\N)c2ccc([N+](=O)[O-])cc2)c1OC returned LmPK inh 0.4%, Sm TGR block 0.7%, TbPYK inhibitor 9.6%, CHX counter 75.1*, Shiga inhibitor 75.6* and Giardia FBPA inh 1.0%.
CCOc1ccc(NC(=O)C2CCC(CNS(=O)(=O)c3ccc(Br)s3)CC2)cc1 (configuration not stated) was read as Sm TGR block 2.1% and TbPYK inhibitor -1.9%.
